According to the supplement of paper PMC12669032:
A number with no mark means an inactive call.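 Rule for the calls: active = AUC reduced over 20% with Padj below 0.05 in at least 2 of 3 replicates; inactive = otherwise.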

Tests used:
Assay in all cases: growth AUC relative to DMSO control (median of replicates) (fraction); higher = more growth (less inhibition), active = hit call of the paper
Details in all cases: 20 µM; 24 h
[1] = tested on: Akkermansia muciniphila
Method in brief: (§1)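 Starting at OD600 0.05, gut bacterial monocultures in mGAM were grown anaerobically at 37 °C with 20 µM compound (1% DMSO) under pierced gas-permeable seals. OD600 was read every hour for 24 h, and the lowest OD of each curve was set to 0. Area under the growth curve was normalised to the plate median of solvent-only wells, or to row and column medians on the industrial chemical plate, and the median of three biological replicates grown on separate days is given.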

[2] = tested on: Bacteroides caccae
Method in brief: as §1

[3] = tested on: Bacteroides clarus
Method in brief: as §1

[4] = tested on: Bacteroides dorei
Method in brief: as §1

[5] = tested on: Bacteroides stercoris
Method in brief: as §1

[6] = tested on: Bacteroides thetaiotaomicron
Method in brief: as §1

[7] = tested on: Bacteroides uniformis
Method in brief: as §1

[8] = tested on: Bifidobacterium longum subsp. longum
Method in brief: as §1

[9] = tested on: Clostridium difficile
Method in brief: as §1

[10] = tested on: Collinsella aerofaciens
Method in brief: as §1

Compound	growth AUC [1]	growth AUC [2]	growth AUC [3]	growth AUC [4]	growth AUC [5]	growth AUC [6]	growth AUC [7]	growth AUC [8]	growth AUC [9]	growth AUC [10]
CNC(=O)Oc1cc(C)c(S(C)(=O)=O)c(C)c1	0.967	1.02	0.963	0.995	0.995	0.97	0.97	0.985	0.998	1.01
CS(=O)(=O)c1ccc(C(=O)C2C(=O)CCCC2=O)c([N+](=O)[O-])c1	0.895	0.986	0.946	0.977	0.979	0.972	0.965	0.965	0.986	0.972
CCCC(Cn1cncn1)c1ccc(Cl)cc1Cl (stereo not given)	1.01	0.936	0.987	0.977	1.2	0.949	0.941	1.07	0.911	0.992
ClC1=C(Cl)[C@]2(Cl)C3CC=CC3[C@@]1(Cl)C2(Cl)Cl (stereo not given in full)	0.898	1.03	0.999	0.992	0.973	0.981	0.971	0.994	0.997	0.965
Clc1cccc(C(Cl)(Cl)Cl)n1	1.16	1.01	1.01	0.948	1.03	1.02	0.961	1.06	1.01	0.974
CCOC(=O)C(Cl)Cc1cc(-n2nc(C)n(C(F)F)c2=O)c(F)cc1Cl (stereo not given)	0.963	0.991	0.927	0.967	0.996	0.926	0.936	1.02	0.981	0.972
Cc1[nH]c(=O)n(C(C)(C)C)c(=O)c1Cl	1.07	1	0.993	0.96	0.979	1	0.981	0.978	0.997	0.924
Cc1cc(C)c(C2=C(OC(=O)CC(C)(C)C)C3(CCCC3)OC2=O)c(C)c1	1.2	0.977	1	0.988	1.23	1.05	0.958	1.05	0.98	1.02
CNC(=O)N(C)c1nnc(C(C)(C)C)s1	0.742	1.02	0.97	1.05	1	0.993	1.01	0.925	1	1.04
CCOP(=O)(OCC)Oc1ccc([N+](=O)[O-])cc1	0.962	1.03	0.999	1.01	1.08	1.01	1	1.15	1.03	1.05
CC1=NNC(=O)N(/N=C/c2cccnc2)C1	0.995	1.01	0.98	1.04	1.01	1.02	1.04	0.993	1.07	1.1
COCC(=O)N(c1c(C)cccc1C)C(C)C(=O)OC (stereo not given)	1.11	1.03	1.02	1.03	1.08	1.02	1.02	1.1	1.04	1.02
CSc1nc(N=[N+]=[N-])nc(NC(C)C)n1	0.963	1.04	0.993	1.04	0.975	1.02	1.07	0.849	1.02	0.998
C[C@H]1[C@H](c2ccc(Cl)cc2)SC(=O)N1C(=O)NC1CCCCC1	0.988	0.91	0.965	0.945	1.13	0.952	0.943	0.923	0.987	0.928
CCCCCCCCn1sccc1=O	1.04	0.924	0.442 (active)	0.912	0.995	0.689 (active)	0.731	0.571 (active)	0.848	0.776 (active)
C=C/C=C/CC1=C(C)C(OC(=O)[C@@H]2C(/C=C(\C)C(=O)OC)C2(C)C)CC1=O.C=C/C=C/CC1=C(C)[C@@H](OC(=O)[C@@H]2C(C=C(C)C)C2(C)C)CC1=O (stereo not given in full)	0.901	0.966	0.918	1.02	0.87	0.967	0.971	0.698	1.01	0.949
CCNc1nc(NC(C)C)nc(SC)n1	0.916	0.959	0.997	0.976	1.19	0.985	1	0.988	0.999	0.983
Cc1cc(OC(=O)N(C)C)nn1C(=O)N(C)C	0.959	1.02	0.992	0.968	1.09	1.02	0.979	0.988	1.01	1.02
CNc1cnn(-c2cccc(C(F)(F)F)c2)c(=O)c1Cl	0.94	0.979	1.02	1.01	0.914	0.994	0.991	0.989	0.937	1.03
CCCCOC(=O)N(C)SN(C)C(=O)Oc1cccc2c1OC(C)(C)C2	1.03	1.02	0.969	1.01	1.08	1.04	1	1.11	0.992	1.01
CCCCN(CCCC)N=O	0.985	1.01	1.02	1.01	1	1	1	1.01	1.01	1.03
CCOP(=S)(OCC)Oc1ccc(S(C)=O)cc1 (stereo not given)	0.951	0.974	0.967	0.985	0.951	0.968	0.993	0.97	0.994	1.05
CCOP(=S)(OCC)Oc1ccc2c(C)c(Cl)c(=O)oc2c1	1.1	0.952	0.957	0.98	0.891	0.934	0.95	0.968	1	1
CNC(=O)Oc1cc(C)c(S(C)=O)c(C)c1 (stereo not given)	0.977	0.949	0.999	1	1.13	0.978	1.02	1.04	0.968	1.05
Cc1cc(C2CC2)nc(Nc2ccccc2)n1	0.934	0.979	0.939	0.916	0.756	0.903	0.981	1.04	0.959	0.953
OC(c1ccc(Cl)cc1)(c1cncnc1)c1ccccc1Cl (stereo not given)	0.992	0.89	0.887	0.893	0.686	0.503 (active)	0.632 (active)	0.921	1.01	0.984
CCc1cccc(CC)c1N(COC)C(=O)CCl	0.942	1	0.991	0.949	1.08	0.957	0.985	1	0.974	0.989
CCC(C)n1c(=O)[nH]c(C)c(Br)c1=O (stereo not given)	1.12	0.833	0.99	0.952	1.13	0.911	0.775 (active)	1.02	0.945	0.96
